Rows were chosen to be rich in hits. Some 4.1% of all compounds tested hit in one or more screens of this group.
hcDAF-12 act: H. contortus DAF-12 activation, primary screen. HEK293 hcDAF-12 lit1-tk-luc reporter, luminescence; 0% DMSO, 100% Δ7-dafachronic acid. activation, % at 6.8 µM. 1.4% of 370,000 active. AID 652067;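 active = activation above the mean of all tested compounds plus 3 SD, cut at about 5.5% in these data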;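 also: 100% = response to 3 µM Δ7-dafachronic acid high control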
DAX1 inh-1: inhibitors of DAX1 repression of SF-1 activated StAR promoter. inhibition, % at 6.8 µM. 1.1% of 370,000 active. HEK293T StAR-luciferase reporter, SF-1/DAX-1 repression relief;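 active = inhibition above the mean over all tested compounds plus 3 SD, cut at about 3.6% in these data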;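 also: 0% = DAX-1 cells with DMSO and 100% = cells lacking DAX-1 with DMSO; higher inhibition means more luminescence from relief of DAX-1 repression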
ssDAF12 agonist: S. stercoralis DAF-12 activation, primary screen; HEK293 ssDAF-12/GRIP1 lit1-tk-luc reporter, luminescence; % of 3 µM dafachronic acid response; 1% of 370,000 active; activation, % at 6.8 µM; AID 652126;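 active = activation above the mean over all tested compounds plus 3 SD, cut at about 0.9% in these data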;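 also: 0% = DMSO-only wells and 100% = 3 µM delta7-dafachronic acid wells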
hgDAF-12 ag: activates the H. glycines DAF-12 receptor ligand-binding domain; HEK293 GAL4-hgDAF12 UAS-luciferase reporter, agonist luminescence; normalized to butyrate control; activation, % at 6.8 µM; 1.8% of 370,000 active;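 active = activation above a cutoff set at the mean of all screened compounds plus 3 SD, cut at about 10% in these data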;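 also: 0% = DMSO wells and 100% = sodium butyrate wells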
DAX1 inh-2: inhibits human nuclear receptor DAX1; P51843; HEK293 Gal4-DAX1 luciferase reporter, luminescence; inhibition, % at 6.75 µM; 0.99% of 340,000 active; AID 504766;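 active = inhibition above the mean over all tested compounds plus 3 SD, cut at about 4.2% in these data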;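 also: 0% = DAX1-transfected cells with DMSO and 100% = empty-vector control cells with DMSO; inhibition shows as a rise in luminescence from relieved DAX1 repression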
DAX1 conf: NR0B1 (human) inhibition, confirmation. shares compounds with DAX1 inh-1. HEK293T StAR-promoter luciferase reporter, SF-1/DAX-1 repression. inhibition, % at 6.8 µM. 87% of 2,400 active;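 active = inhibition above the average of every tested compound plus 3 SD, cut at about 3.8% in these data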;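 also: 0% = DAX-1 cells with DMSO and 100% = no DAX-1 control cells with DMSO; active compounds raise luminescence by relieving repression of the StAR reporter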
Target sequence (P51843 whole entry, looked up): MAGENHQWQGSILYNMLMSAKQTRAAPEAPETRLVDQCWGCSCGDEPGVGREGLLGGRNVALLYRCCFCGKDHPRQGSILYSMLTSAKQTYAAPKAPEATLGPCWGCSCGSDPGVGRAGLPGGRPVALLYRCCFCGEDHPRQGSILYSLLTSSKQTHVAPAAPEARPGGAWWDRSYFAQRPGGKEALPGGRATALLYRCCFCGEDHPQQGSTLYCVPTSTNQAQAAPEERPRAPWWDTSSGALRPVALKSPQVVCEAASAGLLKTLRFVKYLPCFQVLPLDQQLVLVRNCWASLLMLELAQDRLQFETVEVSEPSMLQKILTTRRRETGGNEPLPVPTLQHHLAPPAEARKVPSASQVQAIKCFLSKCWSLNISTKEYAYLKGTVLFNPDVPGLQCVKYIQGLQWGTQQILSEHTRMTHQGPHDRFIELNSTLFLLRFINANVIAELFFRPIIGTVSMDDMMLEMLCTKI
SF1 mutant ctr: nonselective inhibitor or artifact in SF-1 mutant DAX1 counter-screen; inhibition, % at 6.8 µM; 78% of 2,400 active; shares compounds with DAX1 inh-1; HEK293 StAR-luciferase, SF-1 AF2 mutant, luminescence;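 active = inhibition above the mean of all tested compounds plus 3 SD, cut at about 3% in these data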;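 also: 0% = DAX-1 transfected cells with DMSO and 100% = cells without DAX-1 with DMSO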
LXRb hcDAF ctr: activates human LXR-beta, counter-screen for hcDAF-12 agonists; shares compounds with hcDAF-12 act; HEK293 Gal4-LXR tk-luc reporter, luminescence, 24 h; normalized: DMSO 0%, positive control 100%; activation, % at 6.8 µM; 3,400 tested, under 10 active; AID 743027;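 active = mean percent activation of the reporter above a cutoff set as the average over tested compounds plus their standard deviation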
hcDAF12 conf: hcDAF-12 agonism, confirmation assay; AID 743032; 61% of 3,400 active; activation, % at 6.8 µM; HEK293 hcDAF-12 lit1-tk-luc reporter, luminescence; % of Δ7-dafachronic acid response; shares compounds with hcDAF-12 act;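 active = mean activation across triplicate tests above the threshold derived from the earlier primary screen, cut at about 5.5% in these data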;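 also: 0% = DMSO only wells and 100% = 3 µM Δ7-dafachronic acid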
hgDAF12 conf: confirmation of H. glycines DAF-12 agonists. HEK293 GAL4-hgDAF12 luciferase reporter, agonist mode; percent of butyrate response. 80% of 3,300 active. shares compounds with hgDAF-12 ag. activation, % at 6.8 µM. AID 743050;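 active = mean activation over triplicate wells above the hit cutoff derived from the earlier primary screen, cut at about 11% in these data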;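 also: 0% = DMSO low control and 100% = 2 mM sodium butyrate high control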
LXRb DAF12 ctr: counter-screen for DAF-12 agonists: agonists of human LXR-beta. shares compounds with hgDAF-12 ag. HEK293 Gal4-LXR luciferase reporter, 24 h. activation, % at 6.8 µM. 3,300 tested, under 10 active. AID 743051;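 active = mean activation of the triplicate above a set limit carried over from the primary screen, none filed active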
Active calls of the source: *; . = no result given.

SMILES	hcDAF-12 act	DAX1 inh-1	ssDAF12 agonist	hgDAF-12 ag	DAX1 inh-2	DAX1 conf	SF1 mutant ctr	LXRb hcDAF ctr	hcDAF12 conf	hgDAF12 conf	LXRb DAF12 ctr
CSCCC(NC=O)C(=O)NC(C)C(=O)O (stereo unspecified)	-1	0	-2	2	-1	.	.	.	.	.	.
O=C(Nc1cnn(C23CC4CC(CC(C4)C2)C3)c1)c1cnn2cccnc12	4	5.8*	1.2*	14*	0	10*	5.9*	.	.	15*	1
c1csc(-c2cn3ccc4ccccc4c3n2)c1	14*	4.8*	2.5*	17*	2	8.3*	5.4*	1	15*	18*	1
COc1ccccc1OCCNC(=O)c1ccc2c(c1)OCCO2	5	7.8*	0	17*	1	8.9*	6.0*	.	.	14*	1
Cc1ccc(NC(=O)c2c(C)nc3ccccn23)cc1C	1	5.8*	-1	14*	5.6*	8.9*	6.1*	.	.	16*	1
CCOC(=O)c1c(C)[nH]c(N=Nc2ccc(C)cc2)c1C	3	4.9*	0	15*	4	12*	6.0*	.	.	18*	1
CCN(CC)c1ccc(C=Nn2c(-c3cc(C)[nH]n3)n[nH]c2=S)cc1	3	-1	-1	-1	.	.	.	.	.	.	.
O=C(/C(C=Nc1ccc(Br)cc1)=C(/O)c1ccco1)C(F)(F)F	5	5.3*	0	19*	0	17*	-3	.	.	16*	1
O=C(c1ccc2nc(Cc3cccc(Cl)c3)oc2c1)N1CCC(O)CC1	0	0	-1	0	0	.	.	.	.	.	.
C=CCNc1ncnc2c1cnn2-c1ccc(Cl)cc1	4	8.8*	0	15*	1	16*	8.1*	.	.	27*	1
COc1cccc(S(=O)(=O)N(C)C[C@H]2Oc3ncc(Br)cc3C(=O)N([C@H](C)CO)C[C@H]2C)c1	-1	-1	-2	3	2	.	.	.	.	.	.
O=C(NN=Cc1ccc2c(c1)CCN2)c1cccs1	9.8*	6.7*	1.5*	22*	5.6*	17*	7.0*	2	5.6*	26*	1
O=C(OCc1nc2ccccc2s1)c1cccs1	10*	5.6*	1.8*	17*	4.9*	15*	6.3*	1	13*	11*	0
Cc1ccc(S(=O)(=O)Nc2cc3c(C(=O)O)c(C)oc3c3ccccc23)c(C)c1	1	0	0	-2	2	.	.	.	.	.	.
Cc1ccc(C(=O)Nc2nnc(NC(=S)Nc3ccccc3)s2)cc1	2	0	-1	3	-1	.	.	.	.	.	.
Cc1ccc(S(=O)(=O)N2[C@@H](Cc3ccccc3)CO[C@H]2CC(=O)c2cccc3ccccc23)cc1	0	-1	-1	-1	.	.	.	.	.	.	.
COc1ccc(C(=O)N/N=C/c2ccccn2)cc1	1	4.5*	0	13*	0	6.6*	4.1*	.	.	13*	0
CNc1cncc(-c2c(OC)cccc2OC)n1	0	0	-1	0	.	.	.	.	.	.	.
CN(/N=C/c1cccnc1)c1cnc2ccccc2n1	12*	7.3*	4.2*	20*	2	11*	5.8*	1	10*	17*	1
COC(=O)c1ccc(CN2C(=O)[C@]3(OCCC=C[C@H]3C)c3ccccc32)cc1	-1	2	-1	-2	.	.	.	.	.	.	.
CC(=Nc1cccc(C)c1)c1sc2ccccc2c1O	15*	2	4.0*	14*	4	.	.	1	13*	25*	1
C[C@@H]1COc2cccc(N3CCC[C@H]3CO)c2S(=O)(=O)N1	4	2	0	1	.	.	.	.	.	.	.
Cn1c(N=NC(=O)c2ccccc2)c(O)c2ccccc21	13*	5.8*	2.1*	21*	-2	15*	5.7*	1	5.9*	16*	1
Cc1ccnc(N2C(=O)c3ccccc3C2O)c1 (stereo unspecified)	6.7*	7.1*	0	16*	2	11*	7.4*	1	3	16*	1
Cc1cccc(-c2cc(N)n(-c3ccccc3)n2)c1	3	7.8*	0	18*	3	11*	6.8*	.	.	21*	1
SMILES	hcDAF-12 act	DAX1 inh-1	ssDAF12 agonist	hgDAF-12 ag	DAX1 inh-2	DAX1 conf	SF1 mutant ctr	LXRb hcDAF ctr	hcDAF12 conf	hgDAF12 conf	LXRb DAF12 ctr
Cn1c(NCCOc2ccccc2)nc2cc(-c3ccc(F)cc3)sc2c1=O	-1	1	-2	-1	.	.	.	.	.	.	.
Cc1cc(C)n2nc(-c3ccc(F)cc3)cc2n1	9.5*	6.6*	2.9*	18*	3	13*	8.5*	1	12*	18*	1
COc1ccc(CNC(=O)[C@H](NC(=O)C2CCN(C(=O)[C@@H](N)CCSC)CC2)C(C)C)cc1	-1	0	-1	-3	2	.	.	.	.	.	.
O=[N+]([O-])c1cccc(SSc2cccc([N+](=O)[O-])c2)c1	-1	-1	-1	-1	-1	.	.	.	.	.	.
CCN(CC)C(=O)Cn1cnc([N+](=O)[O-])n1	0	1	-1	4	0	.	.	.	.	.	.
COc1ccccc1C=C1CCc2ccccc2C1=O	7.2*	8.6*	0	18*	.	3.9*	1	2	7.5*	13*	1
Cc1cc(CNC(=O)c2cc(COc3ccc(F)c(F)c3)on2)nn1C	5.7*	6.4*	0	15*	2	7.4*	3.8*	.	.	14*	0
CC(=O)c1ccc(-c2cc(C(C)=O)c3n(c2=O)CCC3)cc1	-3	-1	-1	-1	.	.	.	.	.	.	.
OCc1cn(-c2ccccc2)nc1-c1cc2ccccc2o1	4	5.8*	1.1*	14*	4.7*	15*	12*	.	.	15*	1
COC(=O)[C@]12C[C@H](CC(=O)N3CCCCC3)C(=O)N(Cc3ccccc3)C1=C[C@H](C(C)C)O[C@@H]2C1CC1	-1	0	-1	-2	.	.	.	.	.	.	.

High-throughput results (PubChem)
